The values below come from PubChem BioAssay (Tox21).

Inconclusive results are not listed. A number with no mark means an inactive call. Calls of active or inactive are those of the source. Calls come from the whole dose curve; as a rule, active = well fitted cell-killing curve with a large enough effect in the repeat runs; inconclusive = weak or mixed curves, or effect the other way; inactive = flat fitted curve, though single readings scatter.

A short description of assay [1]: cAMP Responsive Elements (CRE) small molecule antagonists, cell-based qHTS assay: qHTS cell viability counter screen (AID 2060913). Note: nearly all actives have a fitted effect of over 40% in size. In short, it runs like this: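 HEK293T CRE-bla, 2,000 cells/well, 18 h preincubation; cpd in DMSO + NKH477 0.25 uM final, 3 h 37 C/5% CO2; LiveBLAzer 2 h RT, then CellTiter-Glo 30 min RT, luminescence.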
On the technique in general: Quantitative high-throughput screening tests each substance at several concentrations.

Assay [2] is described as follows: cAMP Responsive Elements (CRE) small molecule agonists, cell-based qHTS assay: qHTS cell viability counter screen (AID 2060914). Note: nearly all actives have a fitted effect of over 50% in size. Put shortly:
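In the same wells as the reporter read, viability of CRE-bla HEK 293T cells was quantified by CellTiter-Glo luminescence after a 3 h compound exposure.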
% is set by controls: 0 for no effect and ±100 for the full control effect.

With `CC1(C)[C@@H](O[C@H]2O[C@H](C(=O)O)[C@@H](O)[C@H](O)[C@H]2O[C@@H]2O[C@H](C(=O)O)[C@@H](O)[C@H](O)[C@H]2O)CC[C@]2(C)[C@H]3C(=O)C=C4[C@@H]5C[C@@](C)(C(=O)O)CC[C@]5(C)CC[C@@]4(C)[C@]3(C)CC[C@@H]12`, the Potency entry in assay [1] and in assay [2] was “inactive” in each case.
As to `CN(C1CCCCC1)S(=O)(=O)c1ccccc1N`, the Potency entry in assay [1] and in assay [2] was “inactive” in each case.
Consider `N#Cc1cscn1`, for which the Potency result in assay [1] and in assay [2] was “inactive” throughout.
Turning to `O=C[C@@H](O)[C@H](O)[C@H](O)CO`, the Potency result in assay [1] and in assay [2] was “inactive” in each case.
Take `C=C[C@@]1(C)CC(=O)[C@]2(O)[C@@]3(C)[C@@H](O)CCC(C)(C)[C@@H]3[C@H](O)[C@H](OC(C)=O)[C@@]2(C)O1`: the Potency entry in assay [1] and in assay [2] was “inactive” each time.
As for `CC(C)NC(=O)NC(C)C`, the Potency entry in assay [1] and in assay [2] was “inactive” in each case.
Consider `CCCCC1CCC(O)CC1` (stereo unspecified), for which the Potency entry in assay [1] and in assay [2] was “inactive” in each case.
Regarding `CSc1ccc(O)cc1C`, the Potency result in assay [1] and in assay [2] was “inactive” in each case.
For the compound `C=CCCC(=O)/C=C/C1C(C)=CCCC1(C)C` (stereo unspecified), the Potency entry in assay [1] and in assay [2] was “inactive” throughout.
As for `COc1cc2c(N3CCN(C(=O)Nc4ccc(OC(C)C)cc4)CC3)ncnc2cc1OCCCN1CCCCC1`, the Potency entry in assay [1] and in assay [2] was “inactive” in each case.
In the case of `Cc1ccc2cccnc2c1`, the Potency entry in assay [1] and in assay [2] was “inactive” throughout.
Regarding `CCc1c(Br)c(Br)c(Br)c(Br)c1Br`, the Potency entry in assay [1] and in assay [2] was “inactive” each time.
In the case of `CC(Cl)C(Cl)Cl` (stereo unspecified), the Potency entry in assay [1] and in assay [2] was “inactive” each time.
For the compound `CN(C)CCCN(C)C`, the viability change, negative = cytotoxic in assay [1] was 8.18% [at 8.39 µM]. Besides, in assay [2], the activity change, negative = cytotoxicity is -2.69% [at 8.39 µM].
Regarding `CCc1nccnc1C`, the Potency result in assay [1] and in assay [2] was “inactive” in each case.
With `N[C@@H](CS)C(=O)O`, the Potency entry in assay [1] and in assay [2] was “inactive” each time.
As for `CC(C)(C)NCC(O)COc1cccc2c1C[C@H](O)[C@H](O)C2` (stereo partly specified), the Potency entry in assay [1] and in assay [2] was “inactive” in each case.
Turning to `CO[C@H]1C=CO[C@@]2(C)Oc3c(C)c(O)c4c(O)c(c5c(c4c3C2=O)=NC2(CCN(CC(C)C)CC2)N=5)NC(=O)/C(C)=C\C=C/[C@H](C)[C@H](O)[C@@H](C)[C@@H](O)[C@@H](C)[C@H](OC(C)=O)[C@@H]1C`, the Potency entry in assay [1] and in assay [2] was “inactive” throughout.
`O=[N+]([O-])c1cccc(C(F)(F)F)c1`: the Potency result in assay [1] and in assay [2] was “inactive” throughout.
As for `O=C(O)c1cn(C2CC2)c2cc(N3CCNCC3)c(F)cc2c1=O`, the Potency entry in assay [1] and in assay [2] was “inactive” each time.
Turning to `CCCCCCCO`, the Potency entry in assay [1] and in assay [2] was “inactive” throughout.
Regarding `Cc1sccc1Br`, the Potency result in assay [1] and in assay [2] was “inactive” each time.
With `CCCc1ccc(N)cc1`, the Potency entry in assay [1] and in assay [2] was “inactive” throughout.
With `Clc1ccc2c(Cl)ccnc2c1`, the Potency result in assay [1] and in assay [2] was “inactive” each time.
As for `CC(C)(CO)CO`, the Potency entry in assay [1] and in assay [2] was “inactive” throughout.
As to `OCC(CO)(CBr)CBr`, the Potency result in assay [1] and in assay [2] was “inactive” in each case.
`C[Si](C)(C)Cl`: the Potency entry in assay [1] and in assay [2] was “inactive” in each case.
Consider `c1ccc(-c2nc[nH]c2-c2ccccc2)cc1`, for which the Potency entry in assay [1] and in assay [2] was “inactive” each time.
For `CC(C)CCCCCCOC(=O)c1ccc(C(=O)OCCCCCCC(C)C)c(C(=O)OCCCCCCC(C)C)c1`, the Potency entry in assay [1] and in assay [2] was “inactive” in each case.
On to `CCOc1ccc(O)cc1`, for which the Potency result in assay [1] and in assay [2] was “inactive” each time.
As for `Cc1c2oc3c(C)ccc(C(=O)N[C@@H]4C(=O)N[C@H](C(C)C)C(=O)N5CCC[C@H]5C(=O)N(C)CC(=O)N(C)[C@@H](C(C)C)C(=O)O[C@@H]4C)c3nc-2c(C(=O)N[C@@H]2C(=O)N[C@H](C(C)C)C(=O)N3CCC[C@H]3C(=O)N(C)CC(=O)N(C)[C@@H](C(C)C)C(=O)O[C@@H]2C)c(N)c1=O`, the Potency result in assay [1] and in assay [2] was “inactive” in each case.
For `NC1=NCC2c3ccccc3Cc3ccccc3N12` (stereo unspecified), the Potency entry in assay [1] and in assay [2] was “inactive” each time.
For `Cc1cc(C)c(N)cc1C`, the Potency entry in assay [1] and in assay [2] was “inactive” in each case.
On to `CC(=O)N(CC(O)CN(C(C)=O)c1c(I)c(C(=O)NCC(O)CO)c(I)c(C(=O)NCC(O)CO)c1I)c1c(I)c(C(=O)NCC(O)CO)c(I)c(C(=O)NCC(O)CO)c1I` (stereo unspecified), for which the Potency entry in assay [1] and in assay [2] was “inactive” in each case.
For `O=C(Nc1ccccc1)c1cc([N+](=O)[O-])ccc1Cl`, the Potency result in assay [1] and in assay [2] was “inactive” each time.
Take `CCOCN(C(=O)CS(=O)(=O)O)c1c(C)cccc1CC`: the Potency result in assay [1] and in assay [2] was “inactive” in each case.
`CC1(C)NC(=O)NC1=O`: the Potency entry in assay [1] and in assay [2] was “inactive” each time.
For `CCOC(=O)C(F)(F)F`, the Potency result in assay [1] and in assay [2] was “inactive” each time.
Take `O=[N+]([O-])c1cccc(Cl)c1`: the Potency entry in assay [1] and in assay [2] was “inactive” each time.
Take `CCCCOC(=O)CCC(C)=O`: the Potency entry in assay [1] and in assay [2] was “inactive” throughout.
As for `CC(=O)SCc1ccco1`, the Potency entry in assay [1] and in assay [2] was “inactive” throughout.
For the compound `CCCCCOc1ccccc1/C(=C\SC)n1ccnc1`, the Potency result in assay [1] and in assay [2] was “inactive” in each case.
`O=C=Nc1ccc(Cl)c(Cl)c1`: the Potency result in assay [1] and in assay [2] was “inactive” in each case.
In the case of `CN1C[C@@H]2C[C@H]1CN2c1cc2c(cc1F)c(=O)c(C(=O)O)cn2C1CC1`, in assay [1], the viability change, negative = cytotoxic is -0.602% [at 18.9 µM]. In addition, the activity change, negative = cytotoxicity in assay [2] was 19.9% [at 18.9 µM].
For the compound `c1c[nH]cn1`, the Potency entry in assay [1] and in assay [2] was “inactive” each time.
Take `Oc1ccc(Sc2ccc(O)cc2)cc1`: the Potency result in assay [1] and in assay [2] was “inactive” in each case.
Regarding `Nc1ccc(S(=O)(=O)c2ccc(N)cc2)cc1`, the Potency entry in assay [1] and in assay [2] was “inactive” each time.
With `CC1COc2ccccc2N1C(=O)C(Cl)Cl` (stereo unspecified), the Potency entry in assay [1] and in assay [2] was “inactive” in each case.
As for `COCCOC`, the Potency result in assay [1] and in assay [2] was “inactive” each time.
In the case of `CCCS(=O)c1ccc2nc(NC(=O)OC)[nH]c2c1` (stereo unspecified), the Potency entry in assay [1] and in assay [2] was “inactive” in each case.
Regarding `CC/C=C\C/C=C\C/C=C\CCCCCCCC(=O)OCC`, the Potency result in assay [1] and in assay [2] was “inactive” throughout.
Take `CCCCCCC`: the Potency entry in assay [1] and in assay [2] was “inactive” in each case.
Regarding `O=[N+]([O-])c1cc[n+]([O-])cc1`, the Potency result in assay [1] and in assay [2] was “inactive” in each case.
